# Test results published in the supplement of paper PMC9925115.
# Counter-ions that a name gives are not always drawn. ± gives the uncertainty stated by the source.
# System: FLX1
# Assay: cell viability z-score within plate (CellTiter-Glo), mean of 3 biological replicates; higher = higher viability relative to plate (less growth inhibition)
# Settings: 2 µM; time (hr): 120
# Method: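 FLX1 fibrolamellar carcinoma cells (DNAJB1-PRKACA fusion), 600 cells/well in 384-well plates, treated with a Selleck kinase inhibitor library (L1200) at 2 uM for 5 days (120 hr); viability by CellTiter-Glo. A z-score was computed within each plate and averaged over three biological replicates.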
row,SMILES,cell viability z-score within plate
1,CCN(CC)CCCCNc1ncc2cc(-c3cc(OC)cc(OC)c3)c(NC(=O)NC(C)(C)C)nc2n1,-0.321 ± 0.21
2,"CN1CCN(c2ccc3nc(-c4c(N)c5c(F)cccc5[nH]c4=O)[nH]c3c2)CC1 [Dovitinib (TKI-258, CHIR-258)]",0.442 ± 0.46
3,FC(F)c1nc2ccccc2n1-c1nc(N2CCOCC2)nc(N2CCOCC2)n1,0.852 ± 0.61
4,"Cc1[nH]c(/C=C2\C(=O)Nc3ccccc32)c(C)c1CCC(=O)O [Orantinib (TSU-68, SU6668)]",0.388 ± 0.61
5,COc1cc(Nc2ncc(F)c(Nc3ccc4c(n3)NC(=O)C(C)(C)O4)n2)cc(OC)c1OC [R406 (free base)],0.533 ± 0.55
6,Cc1cc(O)c2c(c1)C(=O)c1cccc(O)c1C2=O [Chrysophanic Acid],0.539 ± 0.3
7,Cc1ccccc1CN1C2=NCCN2C(=O)C2=C1CCN(Cc1ccccc1)C2 [TIC10 Analogue],0.481 ± 0.4
8,"Cc1c(CN2CCN(C(=O)[C@H](C)O)CC2)sc2c(N3CCOCC3)nc(-c3cnc(N)nc3)nc12 [Apitolisib (GDC-0980, RG7422)]",0.169 ± 0.42
9,CNC(=O)c1cc(Oc2ccc(NC(=O)Nc3ccc(Cl)c(C(F)(F)F)c3)cc2)ccn1 [Sorafenib Tosylate],-0.335 ± 0.66
10,O=c1c(-c2ccc(O)cc2)coc2cc(O)cc(O)c12 [Genistein],-0.148 ± 0.52
11,COc1ncc(-c2ccc3nccc(-c4ccnnc4)c3c2)cc1NS(=O)(=O)c1ccc(F)cc1F,0.539 ± 0.32
12,OCCn1cc(-c2cnc3nnn(Cc4ccc5ncccc5c4)c3n2)cn1,0.158 ± 1.6
13,CNC(=O)c1cc(Oc2ccc(NC(=O)Nc3ccc(Cl)c(C(F)(F)F)c3)c(F)c2)ccn1 [Regorafenib (BAY 73-4506)],2 ± 0.81
14,O=c1sn(-c2cccc3ccccc23)c(=O)n1Cc1ccccc1 [Tideglusib],-2.63 ± 1.1
15,COc1ccc(S(=O)(=O)N(CCO)c2ccccc2CN(C)C/C=C/c2ccc(Cl)cc2)cc1 [KN-93 Phosphate],0.23 ± 0.54
16,O=C(Nc1cccc(Nc2ncc(Br)c(NCCc3cnc[nH]3)n2)c1)N1CCCC1,0.384 ± 0.1
17,Cn1cnc(N)c2ncnc1-2 [3-Methyladenine (3-MA)],0.219 ± 0.67

row,SMILES,cell viability z-score within plate
1,COc1ccc2c(Oc3ccc(NC(=O)c4c(C)n(CC(C)(C)O)n(-c5ccccc5)c4=O)nc3)ccnc2c1,0.446 ± 0.46
2,Cc1cc([C@@H](C)Nc2ccccc2C(=O)O)c2nc(N3CCOCC3)cc(=O)n2c1,-2.82 ± 2
3,CS(=O)(=O)c1cccc(CNc2nc(Nc3ccc4c(c3)CCC(=O)N4)ncc2C(F)(F)F)c1,-2.81 ± 1.3
4,O=C(NCCCNc1nc(Nc2cccc(NC(=O)N3CCCC3)c2)ncc1I)c1cccs1,-0.658 ± 0.97
5,COc1cc2nccc(Oc3ccc(NC(=O)C4(C(=O)Nc5ccc(F)cc5)CC4)cc3)c2cc1OC [Cabozantinib malate (XL184)],0.553 ± 0.015
6,CCn1c(=O)c(-c2ccc(-c3cncs3)cc2Cl)cc2cnc(Nc3ccc(N4CCN(C)CC4)cc3)nc21,0.491 ± 0.12
7,O=C(Cc1ccc(-c2ccc(OCCN3CCOCC3)cc2)cn1)NCc1ccccc1,0.711 ± 0.45
8,Cc1ccc(NC(=O)c2ccc(CN3CCN(C)CC3)cc2)cc1Nc1nc(-c2cccnc2)cs1 [Masitinib (AB1010)],-1.52 ± 1.2
9,O=C(NC[C@H](O)CO)c1ccncc1Nc1ccc(I)cc1F,-0.968 ± 0.82
10,C=CC(=O)Nc1cccc(Oc2nc(Nc3ccc(N4CCN(C)CC4)cc3)ncc2Cl)c1,-0.0359 ± 0.21
11,CCCS(=O)(=O)Nc1ccc(F)c(C(=O)c2c[nH]c3ncc(Cl)cc23)c1F,0.17 ± 0.093
12,CN1CCN(C2CCN(C(=O)Nc3cc(Oc4ccc(NC(=O)C5(C(=O)Nc6ccc(F)cc6)CC5)c(F)c4)ccn3)CC2)CC1 [Golvatinib (E7050)],0.521 ± 0.14
13,COc1cc2nccc(Oc3ccc(NC(=O)Nc4cc(C)on4)c(Cl)c3)c2cc1OC [Tivozanib (AV-951)],-0.573 ± 0.16
14,CC[C@@H]1C(=O)N(C)c2cnc(Nc3ccc(C(=O)NC4CCN(C)CC4)cc3OC)nc2N1C1CCCC1,-1.49 ± 0.57
15,CCc1cccc(CC)c1NC(=O)N1Cc2[nH]nc(NC(=O)c3ccc(N4CCN(C)CC4)cc3)c2C1,-0.62 ± 0.28
16,CC(C)(C)c1cc(NC(=O)Nc2ccc(-c3cn4c(n3)sc3cc(OCCN5CCOCC5)ccc34)cc2)no1 [Quizartinib (AC220)],-0.415 ± 0.29
17,Cc1[nH]c(/C=C2\C(=O)Nc3ccc(S(=O)(=O)Cc4c(Cl)cccc4Cl)cc32)c(C)c1C(=O)N1CCC[C@@H]1CN1CCCC1,0.00363 ± 0.67
